From PubChem BioAssay (EPA / NIEHS)
Calls of active or inactive are those of the source. How the source made its calls: active means hit-call score of the fitted dose curve at least 0.9, where 1 is the maximum; inactive means score below 0.9.

Columns and labels:
[1] = ATG_GRE_CIS: Attagene CIS-FACTORIAL HepG2 Assay for human Glucocorticoid Response Elements (GRE) (AID 2282947); conditions: HepG2 GRE cis-reporter, Attagene multiplex mRNA; actives raise or lower the signal
Method in brief: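 HepG2 cells transiently transfected with multiple cis-promoter reporter units measure endogenous TF activity; 24 h compound exposure. Reporter mRNA quantified by RT-PCR, FAM labelling, HpaI digestion and capillary electrophoresis; bidirectional fit vs DMSO baseline.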

[2] = ATG_ISRE_CIS: Attagene CIS-FACTORIAL HepG2 Assay for human Interferon Regulatory Factor 1 (IRF1) binding to an Interferon-Stimulated Response Element (ISRE) (AID 2282948); conditions: HepG2 ISRE cis-reporter (Attagene), mRNA transcription readout; actives raise or lower the signal
Method in brief: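 Transiently transfected HepG2 cells carrying cis-element reporter units, dosed 24 hours. Reporter mRNA quantified by RT-PCR, fluorescent primer extension, HpaI digestion and capillary electrophoresis. Bidirectional fitting relative to DMSO.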

[3] = ATG_M_32_CIS: Attagene CIS-FACTORIAL HepG2 Assay for M32 Transcription Factor (Internal Marker) (AID 2282949); conditions: HepG2 Attagene cis-factorial M32 reporter, mRNA; actives raise or lower the signal;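 further: background control marker of the multiplexed CIS panel rather than a real target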
Method in brief: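 Internal background marker read-out: RT-PCR/capillary electrophoresis fluorescence of reporter transcripts from transiently transfected HepG2 cells after 24 h chemical exposure. Activity fitted bidirectionally relative to DMSO negative control.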

[4] = ATG_M_06_CIS: Attagene CIS-FACTORIAL HepG2 Assay for M06 Transcription Factor (Internal Marker) (AID 2282950); conditions: HepG2 Attagene CIS-FACTORIAL M06 internal marker reporter; actives raise or lower the signal
Method in brief: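 Steps: transfect HepG2 with multiplexed cis-element reporter constructs; dose chemical 24 h; extract RNA with DNase treatment; reverse-transcribe, PCR-amplify, 6-FAM label, HpaI digest; separate fragments by capillary electrophoresis. Activity fitted both directions versus DMSO.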

[5] = biological target: Hypoxia-inducible factor 1-alpha (Homo sapiens) (UniProt Q16665); experiment: ATG_HIF1a_CIS: Attagene CIS-FACTORIAL HepG2 Assay for human Hypoxia Inducible Factor 1 (HIF1A) (AID 2282951); conditions: HepG2 Attagene cis-factorial HIF1a reporter transcription; actives raise or lower the signal
Chain of Hypoxia-inducible factor 1-alpha (Homo sapiens) (Q16665 whole entry, looked up): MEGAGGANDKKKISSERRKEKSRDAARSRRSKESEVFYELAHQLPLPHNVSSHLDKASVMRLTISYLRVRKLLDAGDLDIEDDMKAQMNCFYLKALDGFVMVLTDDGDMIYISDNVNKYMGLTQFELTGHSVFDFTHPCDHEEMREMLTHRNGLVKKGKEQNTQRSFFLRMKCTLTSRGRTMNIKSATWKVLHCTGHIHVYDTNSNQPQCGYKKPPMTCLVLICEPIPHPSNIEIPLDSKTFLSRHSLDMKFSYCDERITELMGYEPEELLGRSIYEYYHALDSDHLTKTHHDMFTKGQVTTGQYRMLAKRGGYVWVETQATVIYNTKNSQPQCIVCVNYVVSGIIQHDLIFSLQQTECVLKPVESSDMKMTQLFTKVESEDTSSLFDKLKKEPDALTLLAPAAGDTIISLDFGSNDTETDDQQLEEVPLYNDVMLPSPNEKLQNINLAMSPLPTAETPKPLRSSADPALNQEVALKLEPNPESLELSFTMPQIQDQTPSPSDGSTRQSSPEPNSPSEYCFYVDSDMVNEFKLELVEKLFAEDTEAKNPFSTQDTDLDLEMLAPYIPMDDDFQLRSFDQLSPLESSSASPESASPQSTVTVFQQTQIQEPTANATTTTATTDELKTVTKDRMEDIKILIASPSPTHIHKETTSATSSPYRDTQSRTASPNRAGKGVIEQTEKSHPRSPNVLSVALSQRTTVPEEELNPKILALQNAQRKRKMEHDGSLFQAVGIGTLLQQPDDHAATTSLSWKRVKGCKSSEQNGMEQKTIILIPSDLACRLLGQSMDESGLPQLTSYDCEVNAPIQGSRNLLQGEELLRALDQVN
Method in brief: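 Measures endogenous transcription-factor activity through cis-regulated reporter mRNA in HepG2. Cells dosed 24 h; transcripts quantified by RT-PCR with 6-FAM-labelled products separated by capillary electrophoresis; DMSO serves as negative control.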

[6] = biological target: Hepatocyte nuclear factor 6 (Homo sapiens) (UniProt Q9UBC0); experiment: ATG_HNF6_CIS: Attagene CIS-FACTORIAL HepG2 Assay for human Hepatocyte Nuclear Factor 6 (HNF6) (AID 2282952); conditions: HepG2 Attagene cis-factorial HNF6 reporter transcription; actives raise or lower the signal
Chain of Hepatocyte nuclear factor 6 (Homo sapiens) (Q9UBC0 whole entry, looked up): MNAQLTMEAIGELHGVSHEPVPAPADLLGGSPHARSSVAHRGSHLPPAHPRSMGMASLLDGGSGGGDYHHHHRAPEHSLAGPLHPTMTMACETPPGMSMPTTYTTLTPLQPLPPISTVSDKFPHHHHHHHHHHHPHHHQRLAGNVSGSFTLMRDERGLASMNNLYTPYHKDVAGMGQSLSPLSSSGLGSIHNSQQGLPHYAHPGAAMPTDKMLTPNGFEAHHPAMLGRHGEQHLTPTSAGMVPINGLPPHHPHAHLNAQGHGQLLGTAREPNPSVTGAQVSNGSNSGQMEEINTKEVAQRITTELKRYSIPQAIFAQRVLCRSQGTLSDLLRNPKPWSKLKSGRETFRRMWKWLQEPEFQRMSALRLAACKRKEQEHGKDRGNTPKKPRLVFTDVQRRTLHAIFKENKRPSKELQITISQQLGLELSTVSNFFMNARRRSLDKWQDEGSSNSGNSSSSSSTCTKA
Method in brief: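 Multiplexed mRNA reporter assay in transfected HepG2; 24 h dosing; RT-PCR plus capillary electrophoresis fluorescence; DMSO-referenced bidirectional curve fitting.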

[7] = biological target: Heat shock factor protein 1 (Homo sapiens) (UniProt Q00613); experiment: ATG_HSE_CIS: Attagene CIS-FACTORIAL HepG2 Assay for human Heat Shock Transcription Factor 1 (HSE) (AID 2282953); conditions: HepG2 HSE cis-reporter, Attagene RNA transcription; actives raise or lower the signal
Chain of Heat shock factor protein 1 (Homo sapiens) (Q00613 whole entry, looked up, the tested form may be a part): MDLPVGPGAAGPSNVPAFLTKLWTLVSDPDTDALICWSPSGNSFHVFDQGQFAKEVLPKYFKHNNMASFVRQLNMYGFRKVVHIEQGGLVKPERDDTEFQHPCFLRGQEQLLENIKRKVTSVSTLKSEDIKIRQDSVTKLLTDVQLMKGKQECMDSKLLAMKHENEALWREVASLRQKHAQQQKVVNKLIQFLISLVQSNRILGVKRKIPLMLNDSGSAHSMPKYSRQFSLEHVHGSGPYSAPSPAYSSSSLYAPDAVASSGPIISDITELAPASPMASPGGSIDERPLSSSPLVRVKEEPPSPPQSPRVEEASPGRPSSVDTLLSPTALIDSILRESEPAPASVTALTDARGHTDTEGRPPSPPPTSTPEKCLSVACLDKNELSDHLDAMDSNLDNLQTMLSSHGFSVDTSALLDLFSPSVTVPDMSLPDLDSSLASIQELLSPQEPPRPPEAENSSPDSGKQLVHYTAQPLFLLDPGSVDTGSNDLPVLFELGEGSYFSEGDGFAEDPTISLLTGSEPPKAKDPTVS
Method in brief: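 Cells were transfected with cis-element-driven reporter constructs, dosed for 24 h, then total RNA was reverse-transcribed and reporter cDNA amplified, FAM-labelled and digested with HpaI. Fragments were resolved by capillary electrophoresis; gain or loss was fitted against DMSO.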

[8] = ATG_PBREM_CIS: Attagene CIS-FACTORIAL HepG2 Assay for human Phenobarbital-responsive Enhancer Module (PBREM) (AID 2282955); conditions: HepG2 PBREM cis-reporter, Attagene multiplexed transcription; actives raise or lower the signal
Method in brief: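 Fluorescence of labelled reporter cDNA fragments, resolved by capillary electrophoresis, gives mRNA induction in transfected HepG2 cells treated for 24 h; DMSO serves as negative control and baseline.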

[9] = ATG_MRE_CIS: Attagene CIS-FACTORIAL HepG2 Assay for human Metal Responsive Element (MRE) (AID 2282954); conditions: HepG2 MRE cis-reporter transcription, Attagene multiplex; actives raise or lower the signal
Method in brief: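 HepG2 cells transiently transfected with multiple cis-element reporter units measure endogenous MTF1-driven transcription. After 24 h compound exposure, reporter mRNA is quantified by RT-PCR with 6-FAM labelling, HpaI digestion and capillary electrophoresis; bidirectional fits versus DMSO.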

Measured: AC50

CC(C)CC(O)Cc1ccccc1 (stereo unspecified)
not listed: [9]
inactive: all other assays above

c1ccc(-c2ccccn2)nc1
not listed: [5] | [8]
inactive: all other assays above

OC1CCCC1
not listed: [7]
inactive: all other assays above

FC(F)(F)C(=NOCC1OCCO1)c1ccc(Cl)cc1
not listed: [7] | [9]
inactive: all other assays above

C=C1C2CCC(C2)C1(C)C (stereo unspecified)
not listed: [7]
inactive: all other assays above

OCCNCc1ccccc1
not listed: [5]
inactive: all other assays above

c1cc(C(c2ccc(OCC3CO3)cc2)C(c2ccc(OCC3CO3)cc2)c2ccc(OCC3CO3)cc2)ccc1OCC1CO1 (stereo unspecified)
active: [2] 63.3 µM | [7] 56.5 µM | [9] 50.2 µM
inactive: all other assays above

CC1(C)[C@H]2CC[C@]1(C)C(=O)C2
not listed: [7]
inactive: all other assays above

COc1ccc(-c2coc3cc(O)ccc3c2=O)cc1
not listed: [7] | [8]
inactive: all other assays above

O=C(O)CCCC[C@@H]1SC[C@@H]2NC(=O)N[C@@H]21
not listed: [5]
inactive: all other assays above

[Cl][In]([Cl])[Cl]
not listed: [7]
inactive: all other assays above

ON(Cc1ccccc1)Cc1ccccc1
not listed: [7] | [9]
inactive: all other assays above

O=S(=O)(O)c1ccc2cc(O)c(S(=O)(=O)O)cc2c1
active: [2] 160 µM | [9] 169 µM
not listed: [5]
inactive: all other assays above

O=C(O)c1ccccc1Nc1cccc(C(F)(F)F)c1
active: [9] 100 µM
not listed: [5]
inactive: all other assays above

CCCCCCCCCCCSCC(=O)O
active: [2] 74.1 µM | [5] 124 µM | [6] 100 µM | [9] 106 µM
inactive: [1] | [3] | [4] | [8]

CCCCCCCC/C=C\CCCCCCCC(=O)OCCO
not listed: [5] | [8]
inactive: all other assays above

C[Si](C)O[Si](C)(C)O[Si](C)(C)O[Si](C)C
not listed: [7] | [8]
inactive: all other assays above

C=CC(C)(CCC=C(C)C)OC(=O)CC(C)C (stereo unspecified)
active: [2] 147 µM | [9] 148 µM
not listed: [7]
inactive: all other assays above

CC(=O)c1ccc2c(c1)CCCC2
inactive: all assays above

CN(C)c1ccc(N=Nc2ccccc2C(=O)O)cc1
active: [2] 58.1 µM | [5] 17.9 µM | [7] 56.5 µM
not listed: [9]
inactive: all other assays above

CC(=O)C=CC1C(C)=CCC(C)C1(C)C (stereo unspecified)
not listed: [7]
inactive: all other assays above

CO[Si](OC)(OC)c1ccccc1
not listed: [4]
inactive: all other assays above

COCc1c(C(C)C)nc(C(C)C)c(/C=C/[C@@H](O)C[C@@H](O)CC(=O)O)c1-c1ccc(F)cc1
active: [9] 12.4 µM
not listed: [4] | [7]
inactive: all other assays above

Cc1ccccc1C
not listed: [2] | [8]
inactive: all other assays above

Cc1ccc(N)c([N+](=O)[O-])c1
not listed: [5]
inactive: all other assays above

O=C(Oc1ccccc1)c1ccc2ccccc2c1O
active: [7] 66.2 µM | [9] 57.2 µM | [8] 24.8 µM
not listed: [5]
inactive: all other assays above

NC(CO)(CO)CO
not listed: [4]
inactive: all other assays above

CC1OC1C1CCC2(C)OC2C1 (stereo unspecified)
not listed: [2]
inactive: all other assays above

O=C1CCCC1
inactive: [1] | [3] | [4] | [5] | [6]

Nc1ccc(N=Nc2ccccc2)c(N)n1
active: [9] 69.9 µM
not listed: [5]
inactive: all other assays above
